Epigenetic reg = Quantitative High-Throughput Screen for Regulators of Epigenetic Control; hit rate 0.2% among 280,000; murine LDR cells, GFP reporter derepression, 30 h; Potency, µM (highest dose often 53.9 µM), most hits filed as activators; also: nearly all actives have a fitted effect of over 60% in size
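GFP-positive cell count by laser-scanning cytometry (objects 20–120 um) after 30 h, 37 C compound exposure of murine LDR cells; reporter is CMV-GFP integrated at a silenced locus, inducible by HDAC or DNMT inhibitors.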
NPSR antag = qHTS Assay for Antagonists of the Neuropeptide S Receptor: cAMP Signal Transduction. CHO-NPSR cells, cAMP TR-FRET, antagonist mode. Potency, µM (top dose mostly 38.3 µM), usual class: inhibitors. hit rate 1% among 220,000. AID 1461, 2008; also: nearly all actives have a fitted effect of over 50% in size
Target sequence (Q6W5P4 whole entry, looked up): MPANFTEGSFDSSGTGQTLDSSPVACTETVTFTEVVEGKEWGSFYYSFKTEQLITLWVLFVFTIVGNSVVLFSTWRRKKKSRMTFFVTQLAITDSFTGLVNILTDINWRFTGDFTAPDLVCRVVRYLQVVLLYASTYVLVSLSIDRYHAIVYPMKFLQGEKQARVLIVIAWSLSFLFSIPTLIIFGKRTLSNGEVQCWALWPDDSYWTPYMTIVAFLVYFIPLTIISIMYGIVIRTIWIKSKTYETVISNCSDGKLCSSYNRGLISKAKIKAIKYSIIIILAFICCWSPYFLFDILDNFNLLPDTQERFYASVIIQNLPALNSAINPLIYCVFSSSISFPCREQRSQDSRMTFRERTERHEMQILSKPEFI
LMNA splice mod = qHTS Assay for Modulators of Lamin A Splicing; HeLa LMNA splicing GFP/RFP minigene ratio, 48 h; Potency, µM (top dose mostly 46.1 µM), actives largely listed as inhibitors; hit rate 0.01% among 200,000; AID 1487, 2009; active = well fitted inhibition curve with a large enough effect in the signal ratio, with a control signal flat, not every such curve was filed as active; inconclusive = small, poorly fitted or top-dose-only effect, or effect the other way, or a change in a side signal; the % refers to the signal ratio
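Read-out is the ratio of GFP to DsRed2 object intensity, acquired by 488 nm laser-scanning cytometry on HeLa lamin A-EGFP minigene reporter cells. Compound incubation 48 hrs at 37 °C in Opti-MEM with 2% FBS; DMSO 0.5% final.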
HTT ATP protect = qHTS Multiplex Assay to Identify Dual Action Probes in a Cell Model of Huntington: Cytoprotection (ATP); PC12 HTT-Q103 induced, cytoprotection, ATP luminescence, 40 h; Potency, µM (series often up to 56.4 µM), actives largely listed as activators; hit rate 0.14% among 230,000; AID 1471, 2008; also: nearly all actives have a fitted effect of over 45% in size
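Rat PC12, Q103 Htt exon1-GFP fusion, ecdysone promoter; tebufenozide inducer 100 nM final; compound titration; qHTS, 1500 cells/well; ATPlite luminescent read.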
HttQ103 aggreg = qHTS Multiplex Assay to Identify Dual Action Probes in a Cell Model of Huntington: Aggregate Formation (GFP) | PC12 HttQ103-GFP aggregates, Acumen cytometry, 40 h | Potency, µM (doses to about 46.1 µM), usual class: inhibitors | hit rate 1.1% among 220,000 | AID 1688, 2009; also: nearly all actives have a fitted effect of over 60% in size
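PC12 cells with ecdysone-inducible HTT exon1 Q103-GFP, induced by 100 nM tebufenozide, given compounds in a concentration series. GFP aggregates (1–25 um, 6 SD above background) counted in lysates by laser-scanning cytometry, 488 nm excitation.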
Hits are given with their value; 0 = inactive; ? = inconclusive; - = not tested or not shown; ! = not confirmed by another sample; [ ] = another dose, or the depositor's remark. Most compounds without a hit are left out; they make up all but 1.5% or so of the library. Unless noted, calls follow the shape of the dose curve; as a rule, active = well fitted curve in the direction sought with a large enough effect; inconclusive = small, poorly fitted or top-dose-only effect, or another doubt; inactive = no such curve, though single readings can be large; an effect the other way counts as inactive or inconclusive.

SMILES	Epigenetic reg	NPSR antag	LMNA splice mod	HTT ATP protect	HttQ103 aggreg
O=C(NCCc1ccccc1)c1sc2ncccc2c1-n1cccc1	0	-	0	-	-
O=C(Oc1ccc2ccc(=O)oc2c1)C1CCCCC1	0	0	0	-	0
Cn1c(=N)n(CC(=O)O)c2ccccc21	0	0	0	0	5.6µM
CCCCN=c1scc(-c2ccc3c(c2)NC(=O)CO3)n1N=C1CCCC1	0	?	?	0	?
CC1(C)Cc2c(sc3nc(-c4ccccc4)n(N)c(=O)c23)CO1	0	0	0	0	0
O=C(NC1CCCCC1)C(c1cccnc1)N(C(=O)CCl)c1ccccc1Cl (configuration not stated)	0	0	?	0[10 µM]	?
COc1cc(/C=C2/CC/C(=C/c3ccc(O)c(OC)c3)C2=O)ccc1O	25µM	0	-	0[10 µM]	0[9.22 µM]
CCn1cc(C(=O)NCc2cccnc2)c(=O)c2cc(F)c(N3CCN(C(=O)c4ccco4)CC3)cc21	0	0	?	0	0
CC1CCN(S(=O)(=O)c2ccc(C(=O)Nc3sccc3C(N)=O)cc2)CC1	0	6.3µM	?	?	?
COc1cc(/C=C(\C#N)c2nc3ccccc3[nH]2)cc(Cl)c1OCc1ccccc1Cl	11µM	-	-	-	-
CCCCC[C@H](O)C/C=C1/C(=O)C=C[C@@H]1C/C=C\CCCC(=O)O	0	-	-	11µM	-
CCCCCCCCCCn1ccc(=N)cc1	0	7.9µM	-	0[10 µM]	?
COC(=O)C1=COC(C)C2CN3CCc4c([nH]c5ccccc45)C3CC12 (configuration not stated)	0	0	0	0	11.2µM
CCCCN(Cc1cccs1)S(=O)(=O)c1cc(-c2cc(C)no2)ccc1C	0	-	-	-	-
CCOc1ccc(S(=O)(=O)Nc2cccc(Cl)c2)cc1	-	-	-	0[0.074 µM]	-
Cc1sc2ncnc(N3CCC(C)CC3)c2c1C	0	0	?	0[10 µM]	0
O=c1cc(-c2ccccc2O)oc2c1ccc1ccccc12	0	-	-	0.45µM!	-
C=CCn1c(NCCO)nc2c1c(=O)n(C)c(=O)n2C	0	0	?	0[10 µM]	25.1µM
CC(=O)[C@]1(O)Cc2c(O)c3c(c(O)c2[C@@H](O[C@H]2C[C@H](N)[C@H](O)[C@H](C)O2)C1)C(=O)c1c(O)cccc1C3=O	?	-	-	0	0.63µM
CCSc1nnc(NC(=O)c2ccc(Br)s2)s1	0	0	0	0	0
COCc1ccc([C@@H]2C[C@H]3CN(Cc4ccccc4C)C(=O)[C@]34CCCN24)o1	0	0	-	0	4.5µM
CS(=O)(=O)c1ccc(/C=N\NC(N)=S)cc1	-	-	-	0[10 µM]	-
COc1cc(C2C(C(=O)Nc3ccc(C)cc3C)=C(C)Nc3nc4ccccc4n32)cc(OC)c1OC (configuration not stated)	0	-	-	-	-
COCc1ccc([C@@H]2C[C@H]3CN(Cc4cccnc4)C(=O)[C@]34CCCN24)o1	0	0	0	0[10 µM]	0[9.22 µM]
CCC1=C[C@@H]2CN(C1)Cc1c([nH]c3ccccc13)[C@@](C(=O)OC)(c1cc3c(cc1OC)N(C)[C@@H]1[C@@](O)(C(=O)OC)[C@H](OC(C)=O)[C@]4(CC)C=CCN5CC[C@]31[C@@H]54)C2	-	-	-	0	5.6µM
SMILES	Epigenetic reg	NPSR antag	LMNA splice mod	HTT ATP protect	HttQ103 aggreg
O=c1[nH]n2c(=O)c3c([nH]c2c1N=Nc1cccc(Cl)c1)CCC3	0	0	?	-	0
CCOC(=O)/C(=N/Nc1ccc(Cl)cc1)Sc1nnnn1-c1ccc(C)cc1	0	0	?	0[10 µM]	2.5µM
O=C1c2ccc(Oc3ccc4c(c3)C(=O)N(CCCO)C4=O)cc2C(=O)N1CCCO	0	0	0	0	5.6µM
CC(C)(C)OC(=O)NCC(=O)Oc1cc2oc(=O)cc(-c3ccccc3)c2cc1Cl	0	0	?	0[10 µM]	4µM
COC(=O)C1(C(C)=O)CC2=CC[C@@H]3C(=O)N(c4ccccc4)C(=O)[C@@H]3[C@@H]2Cc2ccccc2[C@@H]1C[N+](=O)[O-] (some centres not stated)	0	-	-	0	-
O=C(NC1CC1)c1cc2c(s1)-c1ccccc1OC2	0	0	0	0	6.3µM
O=c1cc(-c2ccco2)oc2c1ccc1ccccc12	0	0	0	0	?
COc1ccc(C(=O)Oc2c(CN3CCOCC3)cc(Cl)c3cccnc23)cc1	7.1µM	0	?	0	?
Cc1ccc(C(=O)C(c2ccccc2)N2Cc3ccccc3C2=N)cc1 (configuration not stated)	?	?	?	0[10 µM]	16µM
O=C(CCCc1cccs1)Nc1nc2c(s1)CCCC2	0	0	0	-	0.028µM
O=c1c2cccc3c(N4CCOCC4)ccc(c32)c2nc3ccccc3n12	13µM	0	0	0[0.074 µM]	0
Cc1ccccc1N(CC(=O)N/N=C/c1cc(C)n(-c2ccccc2C)c1C)S(C)(=O)=O	0	?	0	0	17.8µM
O=C(c1cc(COc2ccc(F)cc2Cl)on1)N1CCC(OCc2cccnc2)CC1	0	0	-	0	11.2µM
Cc1cccc(CSC(Nc2ccc(F)cc2)=C(C#N)C#N)c1	0	0	?	0[10 µM]	4.47µM
O=C1CC2(CCCC2)CC(=O)N1c1ccccc1	0	0	0	0	0
N=C1S/C(=C\c2ccco2)C(=O)N1c1nccs1	?	6.3µM	?	0	0
FC(F)(F)c1cnc(C(c2ccccc2)c2ncn[nH]2)c(Cl)c1 (configuration not stated)	0	0	0	0[10 µM]	0
O=C(O)c1ccccc1/C=N\N=C1c2ccccc2-c2ccccc21	-	-	-	0[10 µM]	-
COC(=O)Cn1c(C)c(C#N)c2ccccc21	0	0	0	0[10 µM]	0
O=C(NC1CCCCC1)C(c1cccnc1)N(C(=O)CCl)c1ccc(F)cc1 (configuration not stated)	0	0	?	0[10 µM]	6.3µM
Cc1ccc(S(=O)(=O)C(CNC(=O)C(=O)NCCc2ccc(F)cc2)c2cccs2)cc1 (configuration not stated)	0	-	?	-	-
Cc1ccccc1S(=O)(=O)Cc1ccc(C(=O)N2CCN(c3cccc(Cl)c3)CC2)o1	0	-	-	-	-
O=C(CCCCn1c(=O)c2ccccc2n(Cc2ccc(F)cc2)c1=O)NCc1ccco1	0	0	0	0[10 µM]	1µM
O=S1(=O)C=C(Sc2nc3ccccc3s2)c2ccccc21	0	10µM	?	2µM	4.47µM
COc1cccc(NC(=O)C2CCCN(S(=O)(=O)c3cccc4nonc34)C2)c1 (configuration not stated)	?	0	-	0	0
COc1cc(/C=C(\C#N)c2nc3ccccc3s2)ccc1OCC(=O)Nc1ccccc1	3.2µM	0	0	-	?
COc1cccc(/C=N/Nc2nccnc2Cl)c1O	0	0	-	0[10 µM]	1.26µM

Source: PubChem
